Rows were chosen to be rich in hits. Some 12% of all compounds tested hit in one or more screens of this group.
OTUD3 block: blocks human OTUD3 ubiquitin-rhodamine cleavage; Q5T2D3; purified OTUD3, Ub-rhodamine fluorescence, 2 h; inhibition, % at 25 µM; 0.7% of 47,000 active; AID 1645858
USP17 block: inhibitors of human USP17 deubiquitinase; purified USP17, Ub-rhodamine cleavage fluorescence, 3 h; inhibition, % at 50 µM; 6.5% of 47,000 active; AID 1645855
USP28 block: human USP28 deubiquitinase inhibition | Q96RU2 | purified USP28, Ub-rhodamine cleavage fluorescence, 30 min | inhibition, % at 25 µM | 3% of 47,000 active | AID 1645857
Target sequence (Q96RU2 whole entry, looked up): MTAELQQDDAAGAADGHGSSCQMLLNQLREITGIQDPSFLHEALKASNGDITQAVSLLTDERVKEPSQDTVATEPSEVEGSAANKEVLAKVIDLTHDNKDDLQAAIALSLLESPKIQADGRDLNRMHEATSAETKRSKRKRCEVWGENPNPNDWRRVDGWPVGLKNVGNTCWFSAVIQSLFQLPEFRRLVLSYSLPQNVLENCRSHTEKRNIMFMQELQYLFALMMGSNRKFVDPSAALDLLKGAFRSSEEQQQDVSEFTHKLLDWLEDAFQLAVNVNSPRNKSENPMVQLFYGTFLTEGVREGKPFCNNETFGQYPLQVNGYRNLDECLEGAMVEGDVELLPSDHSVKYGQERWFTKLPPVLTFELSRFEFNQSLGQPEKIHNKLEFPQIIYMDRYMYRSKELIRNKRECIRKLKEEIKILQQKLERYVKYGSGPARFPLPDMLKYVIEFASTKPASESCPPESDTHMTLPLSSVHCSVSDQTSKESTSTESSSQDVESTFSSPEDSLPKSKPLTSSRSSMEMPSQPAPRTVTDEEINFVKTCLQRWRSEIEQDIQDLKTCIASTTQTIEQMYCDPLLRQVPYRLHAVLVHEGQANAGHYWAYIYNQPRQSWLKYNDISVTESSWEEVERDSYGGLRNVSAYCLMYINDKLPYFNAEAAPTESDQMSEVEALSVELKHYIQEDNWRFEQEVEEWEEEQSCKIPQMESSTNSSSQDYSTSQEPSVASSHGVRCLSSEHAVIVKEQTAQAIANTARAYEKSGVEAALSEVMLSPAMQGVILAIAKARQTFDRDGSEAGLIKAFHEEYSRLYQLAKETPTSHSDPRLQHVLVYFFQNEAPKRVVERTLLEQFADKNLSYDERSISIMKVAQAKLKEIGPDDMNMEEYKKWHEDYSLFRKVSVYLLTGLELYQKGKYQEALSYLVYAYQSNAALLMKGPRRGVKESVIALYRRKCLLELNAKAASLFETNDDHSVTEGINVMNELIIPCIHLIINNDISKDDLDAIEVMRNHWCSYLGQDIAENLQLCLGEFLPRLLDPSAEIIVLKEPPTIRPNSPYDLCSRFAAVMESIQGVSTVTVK
USP30 block: inhibitors of human USP30 deubiquitinase; purified USP30, Ub-rhodamine cleavage fluorescence; inhibition, % at 25 µM; 5.3% of 47,000 active; AID 1645860
* hit, by the source's call; . = no result shown. Cut-off read from the data, not from the text of the source: active = inhibition above about 30%; inactive = the rest.

SMILES | OTUD3 block | USP17 block | USP28 block | USP30 block
COc1ccc(OCCn2c(C3CC(=O)N(C)C3)nc3ccccc32)cc1 (stereo unspecified) | 6 | 0 | 10 | 11
O=C(CCc1cccnc1)N1C[C@@H]2CN(Cc3ccc(O)cc3)[C@@H]2C1 | -5 | -7 | -8 | 10
O=S(Cc1cc(Sc2ccccc2)nc(-c2ccccc2)n1)c1ccccc1 (stereo unspecified) | 6 | 3 | 13 | 34*
CCCCCC(O)/C=C/C(=O)O (stereo unspecified) | -3 | -38 | -1 | 10
Fc1ccc(-c2cn3c4ccccc4n(Cc4ccc(Cl)cc4)c3n2)cc1 | -11 | 46* | 29 | -12
O=C(NC1(O)C(=O)c2ccccc2C1=O)c1ccc(-c2csnn2)cc1 | -30 | 85* | 0 | 32*
CC(=NC(c1ccccc1)c1ccccc1)c1ccccc1O | 1 | -3 | -7 | 1
O=C(O)CCc1nc2cc(C(F)(F)F)ccc2n(Cc2ccccc2)c1=O | 14 | 41* | 12 | 0
O=C(NC1CCCC1)c1cccc(NC(=O)c2nsc3ccccc23)c1 | -1 | 31* | . | .
Cc1cc(NCc2ccccn2)n2nc(-c3ccccc3)c(C)c2n1 | 8 | . | 7 | 5
COc1cc(N)c(Cl)cc1C(=O)OCC(=O)Nc1ccc2c(c1)OCCO2 | -10 | 20 | 37* | 0
O=C(CCCCn1c(=O)c2ccccc2n(CC(=O)Nc2ccc(F)c(Cl)c2)c1=O)NCc1ccco1 | 26 | 70* | 22 | -6
Cc1cc(Nc2cc(F)ccc2F)n2nc(-c3ccco3)nc2n1 | -20 | -4 | 5 | -78
NC(=O)c1nc(C(=O)NC2CCCCC2)cs1 | -1 | -34 | -14 | -1
O=C(C1CN(c2nc3c(F)cccc3s2)C1)N1CCC2(CC1)OCCO2 | 6 | 6 | 6 | 11
COc1ccc(S(=O)(=O)N2CCCCC2)cc1NC(=O)c1ccc(OCC2CCCO2)cc1 (stereo unspecified) | 5 | 20 | 11 | 47*
Clc1ccccc1Cn1c(C2CCCO2)nc2ccccc21 (stereo unspecified) | 6 | 17 | 20 | 31*
CS(=O)(=O)N(CC(=O)NCCN1CCOCC1)c1ccc(Br)cc1 | -4 | 5 | -5 | 11
O=C(c1csc2ccccc12)N1CCN(c2ccc(Cl)c(Cl)c2)CC1 | 8 | 1 | 6 | 33*
CCc1nc(-c2cccc(NC(=O)c3ccccc3F)c2)no1 | -2 | 6 | 36* | 3
COCCCNC(=O)Cn1c(=O)n(Cc2ccc(C(=O)NCCc3ccc(OC)c(OC)c3)cc2)c(=O)c2ccccc21 | -11 | 4 | 1 | -11
Cn1cnc(S(=O)(=O)N2C[C@H](Oc3ccccn3)[C@H]3C[C@@H]2Cc2c3[nH]c3ccccc23)c1 | -39 | -51 | -37 | -201
Cc1nc(-c2ccccc2)sc1C(=O)CSc1cccc(Cl)c1Cl | 15 | 14 | -1 | 36*
CCn1cnc2c(-c3ccccc3)cn(CC(=O)Nc3ccc(F)c(Cl)c3)c2c1=O | -8 | 30 | -7 | -25
Cc1ccc(NC(=O)CC2Nc3ccccc3NC2=O)cc1[N+](=O)[O-] (stereo unspecified) | 22 | 41* | 14 | 49*
SMILES | OTUD3 block | USP17 block | USP28 block | USP30 block
CCOC(=O)N1CCc2c(sc(NC(=O)c3ccc(S(C)(=O)=O)cc3)c2C(N)=O)C1 | -2 | 4 | 0 | -28
Cc1nc(C(=O)NC2(O)C(=O)c3ccccc3C2=O)cs1 | 5 | 94* | 22 | 35*
CC(C)(C)c1cc(C[C@@H]2C[C@H](NC(=O)N3CCOCC3)C2(C)C)no1 | 13 | 39* | 16 | 69*
COc1ccccc1-c1cc(NC(C)=O)c2ncc(-c3ccc(S(C)(=O)=O)cc3)n2c1 | -16 | 39* | -7 | -42
COc1ccc(NS(=O)(=O)c2cc(NC(=O)CCC(=O)c3ccc(F)cc3)ccc2C)cc1 | -5 | -8 | 2 | 36*
Cc1ccc(CNC(=O)Cc2nnc(-c3ccc4ncccc4c3)o2)cc1 | -9 | 31* | 11 | -115
Cc1ccc(CNC(=O)CCc2c(C)nn(-c3cc(N4CCOCC4)ncn3)c2C)cc1 | -2 | -1 | 0 | -8
Cc1ccc(CNC(=O)c2cc(=O)nc3sc(N4CCCCCC4)nn23)cc1 | 11 | 4 | 17 | 31*
COc1cccc(CN2CCN(c3ccc(F)cc3)C2=O)c1 | -2 | -4 | 40* | 6
Cc1cc(C)cc(-n2ccn3c(CCC(=O)Nc4cccc(F)c4)nnc3c2=O)c1 | -8 | 1 | -7 | -9
O=C(NCc1cccc(F)c1)NC1CCN(c2ccccc2)C1=O (stereo unspecified) | 8 | 44* | 10 | 20
CN1CCN(C(=O)c2cnc(-c3noc4cc(N5CCCC5)ccc34)s2)CC1 | -5 | -6 | 23 | -47
COc1ccc(C(=O)COC(=O)c2ccccc2NS(=O)(=O)c2ccc(O)c([N+](=O)[O-])c2)cc1 | 36* | 74* | 60* | 47*
COc1ccc(CNC(=O)CN(c2ccccc2)S(=O)(=O)c2ccc(F)cc2)cc1OC | 0 | -1 | -3 | -10
CC(=O)N1CCc2cc(S(=O)(=O)NC(CC(C)C)C(=O)N3CCC(Cc4ccccc4)CC3)ccc21 (stereo unspecified) | -5 | -1 | 7 | -1
Cc1ccc(CNC(=O)CSc2ccc(N3CCC(C(=O)NC4CC4)CC3)nn2)cc1 | 16 | 21 | 0 | 10
CCOC(=O)c1c(C)[nH]c(C(=O)N(CC)Cc2ccc3c(c2)OCO3)c1C | 3 | 2 | 4 | -1
c1ccc(-n2nnc(-c3noc(-c4cccnc4)n3)c2-c2ccncc2)cc1 | 9 | 16 | 11 | 54*
COc1ccc(CNc2nn3c(-c4ccncc4)cnc3s2)cc1 | 5 | 34* | 70* | 86*
O=C(Nc1ccc(Sc2ccc(F)cc2)cc1)c1cccc(C(F)(F)F)c1 | 19 | 17 | 24 | 40*
O=C(NCc1cccnc1)c1c2c(NCC3CC3)ncnc2n2ccccc12 | -25 | 31* | -30 | -108
COc1cccc(-c2cc(C(=O)Nc3cc(C)n(Cc4ccc(Cl)cc4)n3)no2)c1 | 27 | 20 | 13 | 75*
COc1ccc(NS(=O)(=O)c2cc(NC(=O)CCc3nc4ccccc4s3)ccc2C)cc1 | 5 | 60* | -2 | 35*
COc1ccc(NC(=O)c2ccccc2OCC(=O)Nc2ccccc2C(F)(F)F)c(C)c1 | 1 | 79* | -1 | -1
Cc1ccc(Cn2nnc(-c3noc(-c4ccc[nH]4)n3)c2C)cc1 | 8 | 21 | 62* | 22
Cc1ccc(CNC(=O)Cn2cnc3c(cnn3-c3cccc(Cl)c3)c2=O)cc1 | 6 | 1 | 61* | 9
CNS(=O)(=O)c1cc(C(=O)NCc2ccccc2)ccc1Cl | 3 | 3 | 9 | 20
CC1CCC(NC(=O)c2cnn3c4c(cnc23)CCCC4)CC1 (stereo unspecified) | 14 | 14 | 9 | 5
